Data as given in PubChem BioAssay.
Several values for one entry are separate records, joined by “and”; a condition that tells them apart may be missing. Identical values can stand only once. Activity calls are given as the source filed them.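 How the source made its calls, unless noted: active means thallium flux through the channel raised or lowered by more than 3 SD from vehicle-only wells, actives on both sides; inactive means the rest.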

Legend:
[1] = biological target: NAD(+) hydrolase SARM1 (Homo sapiens) (UniProt Q6SZW1); experiment: blocking NAD cleavage by SARM1 SAM-TIR – cell lysate, NAD-Glo luminescence (AID 1508614;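 active means compound whose remaining NAD level is above about 45 nM, limit read from the data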;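 further: higher remaining NAD means stronger inhibition of SARM1 NADase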); conditions: SAM-TIR HEK293T lysate NADase, at 1 µM, hits give high values
NAD(+) hydrolase SARM1 (Homo sapiens), sequence (Q6SZW1 whole entry, looked up, the tested form may be a part): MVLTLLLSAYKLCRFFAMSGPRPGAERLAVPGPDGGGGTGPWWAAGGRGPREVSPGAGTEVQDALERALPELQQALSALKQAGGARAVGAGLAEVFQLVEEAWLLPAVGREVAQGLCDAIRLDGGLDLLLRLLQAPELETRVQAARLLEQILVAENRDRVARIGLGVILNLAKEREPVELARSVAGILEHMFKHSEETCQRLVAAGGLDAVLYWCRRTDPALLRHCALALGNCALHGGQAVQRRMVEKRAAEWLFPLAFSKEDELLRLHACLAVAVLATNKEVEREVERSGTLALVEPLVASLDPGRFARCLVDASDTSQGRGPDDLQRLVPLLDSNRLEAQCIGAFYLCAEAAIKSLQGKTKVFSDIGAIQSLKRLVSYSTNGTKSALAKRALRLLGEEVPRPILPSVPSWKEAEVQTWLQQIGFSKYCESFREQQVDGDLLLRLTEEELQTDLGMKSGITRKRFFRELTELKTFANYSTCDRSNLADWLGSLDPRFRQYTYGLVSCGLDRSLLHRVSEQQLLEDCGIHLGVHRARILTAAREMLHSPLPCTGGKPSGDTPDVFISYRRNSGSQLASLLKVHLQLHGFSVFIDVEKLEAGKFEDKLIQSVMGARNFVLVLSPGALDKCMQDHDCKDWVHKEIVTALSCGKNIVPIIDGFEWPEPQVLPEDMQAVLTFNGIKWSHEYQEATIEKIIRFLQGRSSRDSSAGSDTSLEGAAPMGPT

[2] = biological target: Mitogen-activated protein kinase 7 (Homo sapiens) (UniProt Q13164); experiment: Gal4-ERK5 driven luciferase induction – cell-based, HTS, primary screen (AID 1508626;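 active means luciferase signal above three times the same-plate solvent-only control wells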;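 further: luciferase driven by Gal4-ERK5 fusion binding five Gal4 sites before minimal TATA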); conditions: HeLa Gal4-ERK5 transactivation, 18 h, at 5 µM, hits give high values
Mitogen-activated protein kinase 7 (Homo sapiens), sequence (Q13164 whole entry, looked up, the tested form may be a part): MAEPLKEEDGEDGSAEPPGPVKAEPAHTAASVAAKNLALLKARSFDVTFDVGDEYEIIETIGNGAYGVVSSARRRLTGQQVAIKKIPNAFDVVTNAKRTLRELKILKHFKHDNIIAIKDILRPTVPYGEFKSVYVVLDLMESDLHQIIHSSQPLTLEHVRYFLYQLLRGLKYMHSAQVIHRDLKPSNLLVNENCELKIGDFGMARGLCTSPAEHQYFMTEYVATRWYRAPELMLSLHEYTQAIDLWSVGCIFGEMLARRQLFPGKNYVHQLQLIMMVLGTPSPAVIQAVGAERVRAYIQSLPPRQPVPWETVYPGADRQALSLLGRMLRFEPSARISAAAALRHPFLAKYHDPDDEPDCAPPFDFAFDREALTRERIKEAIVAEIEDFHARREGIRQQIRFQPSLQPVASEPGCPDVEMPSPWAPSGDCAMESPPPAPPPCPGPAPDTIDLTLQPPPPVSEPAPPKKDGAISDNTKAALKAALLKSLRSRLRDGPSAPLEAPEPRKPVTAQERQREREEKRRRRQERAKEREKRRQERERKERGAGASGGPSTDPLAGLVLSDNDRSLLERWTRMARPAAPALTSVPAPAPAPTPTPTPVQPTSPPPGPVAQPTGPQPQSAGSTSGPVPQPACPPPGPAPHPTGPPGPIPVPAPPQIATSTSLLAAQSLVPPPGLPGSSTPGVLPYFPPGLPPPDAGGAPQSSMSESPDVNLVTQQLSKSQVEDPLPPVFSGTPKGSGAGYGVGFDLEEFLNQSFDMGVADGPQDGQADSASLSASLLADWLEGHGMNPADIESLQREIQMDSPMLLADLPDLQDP

[3] = galactose survival enhancers in mitochondrial complex I cybrids – cell-based, galactose medium, ATP luminescence, primary screen (AID 1645843;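 active means z-score of at least 1.8 in each of two replicates, scored against plate mean and spread of sample wells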;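 further: positive z means more ATP and so rescue of galactose-driven cybrid death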); conditions: complex I mutant cybrid cells, 72 h, hits give high values
[4] = system: F380Y; experiment: BK channel mutant inhibitors and activators – cell-based, U2OS BacMam, thallium flux, beta subunits, selectivity assay, profiling panel (AID 1259406); conditions: U2OS BacMam BK variants, at 30 µM;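 further: initial slope of Thallos dye fluorescence rise after thallium is added; log ratio against the mean of 0.3% DMSO vehicle wells on the same plate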
[5] = system: F380Y/beta1; experiment: as above; conditions: U2OS BacMam BK variants, at 30 µM

CCCOc1ccc(C(=O)OCCN(CC)CC)cc1N
inactive: remaining NAD [1] 10 nM | luciferase signal [2] 212 AU | z-score [3] 0.735 and 0.01 | log fold change Tl+ flux [4] 0.0362 | log fold change Tl+ flux [5] -0.0262

O=C(NCCO[N+](=O)[O-])c1cccnc1
inactive: remaining NAD [1] 10 nM | z-score [3] 0.795 and 0.02 and 0.605 | log fold change Tl+ flux [4] 0.0612 | log fold change Tl+ flux [5] 0.00537

Cc1cccc(C)c1OCC(C)N (centres undefined)
inactive: remaining NAD [1] 10 nM | luciferase signal [2] 52 AU | z-score [3] -0.045 and 0.78 and -0.055 | log fold change Tl+ flux [4] -0.014 | log fold change Tl+ flux [5] 0.0282

Cc1nc2n(c(=O)c1CCN1CCC(c3noc4cc(F)ccc34)CC1)CCCC2
inactive: remaining NAD [1] 10 nM | z-score [3] -1.22 and -0.71 | log fold change Tl+ flux [4] 0.0311 | log fold change Tl+ flux [5] -0.00468

CC(C)c1ccc2oc3nc(N)c(C(=O)O)cc3c(=O)c2c1
inactive: remaining NAD [1] 10 nM | z-score [3] 0.635 | log fold change Tl+ flux [4] 0.0548 | log fold change Tl+ flux [5] 0.0494

CNS(=O)(=O)Cc1ccc2[nH]cc(CCN(C)C)c2c1
inactive: remaining NAD [1] 10 nM | z-score [3] 0.385 and 0.365 and 0.755 | log fold change Tl+ flux [4] 0.0165 | log fold change Tl+ flux [5] -0.000461

CCOC(=O)[C@H](CCc1ccccc1)N[C@@H](C)C(=O)N1[C@H](C(=O)O)C[C@@H]2CCC[C@@H]21
inactive: remaining NAD [1] 10 nM | luciferase signal [2] 316 AU | z-score [3] 2.63 and 0.46 | log fold change Tl+ flux [4] -0.0209 and 0.0487 | log fold change Tl+ flux [5] -0.00638 and 0.058

Nc1nc(N)nc(-c2cc(Cl)ccc2Cl)n1
inactive: remaining NAD [1] 10 nM | z-score [3] 0.88 and -0.09 and 0.54 | log fold change Tl+ flux [4] 0.00819 | log fold change Tl+ flux [5] 0.00785

COc1ccccc1OCC(O)CN1CCN(CC(=O)Nc2c(C)cccc2C)CC1 (centres undefined)
inactive: remaining NAD [1] 10 nM | luciferase signal [2] 56 AU | z-score [3] -0.345 and -0.115 and 0.005 | log fold change Tl+ flux [4] 0.091 | log fold change Tl+ flux [5] 0.0232

CCOc1cc(CC(=O)N[C@@H](CC(C)C)c2ccccc2N2CCCCC2)ccc1C(=O)O
active: z-score [3] 3.92 | log fold change Tl+ flux [4] 0.252 | log fold change Tl+ flux [5] 0.45
inactive: remaining NAD [1] 10 nM

C[C@H](NC(CCc1ccccc1)C(=O)O)C(=O)N1CCC[C@H]1C(=O)O (some centres undefined)
inactive: remaining NAD [1] 10 nM | z-score [3] 0.7 and 0.605 | log fold change Tl+ flux [4] 0.0291 | log fold change Tl+ flux [5] 0.00867

Nc1ccn([C@H]2CC[C@@H](CO)O2)c(=O)n1
inactive: remaining NAD [1] 10 nM | z-score [3] 0.025 and 0.685 | log fold change Tl+ flux [4] 0.0263 | log fold change Tl+ flux [5] 0.0264

NS(=O)(=O)c1cc(C(=O)O)c(NCc2ccco2)cc1Cl
inactive: remaining NAD [1] 10 nM | luciferase signal [2] 72 AU | z-score [3] 0.405 and 0.415 | log fold change Tl+ flux [4] -0.0179 | log fold change Tl+ flux [5] -0.0049

Cc1nccn1CC1CCc2c(c3ccccc3n2C)C1=O (centres undefined)
inactive: remaining NAD [1] 10 nM | z-score [3] 0.415 and 0.495 and 0.69 | log fold change Tl+ flux [4] 0.0107 and 0.024 | log fold change Tl+ flux [5] 0.000378 and -0.0486

CC(=O)Oc1ccccc1C(=O)Nc1ncc([N+](=O)[O-])s1
inactive: remaining NAD [1] 10 nM | z-score [3] -1.79 | log fold change Tl+ flux [5] 0.0346
active: log fold change Tl+ flux [4] -0.199

CC[N+](C)(CC)CCOC(=O)C(O)(c1ccccc1)C1CCCCC1 (centres undefined)
active: log fold change Tl+ flux [4] -0.192
inactive: remaining NAD [1] 10 nM | z-score [3] 0.47 | log fold change Tl+ flux [5] -0.0336
